Our source for the Potency, outcome and max activation values is PubChem BioAssay (Tox21).

Assay [1] has as its target Thyrotropin-releasing hormone receptor (Homo sapiens) (UniProt P34981). In words: qHTS assay to identify small molecule agonists of the thyrotropin-releasing hormone receptor (TRHR) signaling pathway (AID 1346891; calls by dose curve;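 further: HEK293 cells expressing TRHR with calcium dye readout; series mostly up to about 58 µM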). The gist of the method: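 Compounds were tested as agonists at 15 concentrations, in triplicate, on TRHR-Hek293 cells; calcium-sensitive dye fluorescence was recorded for 3 min following addition.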
(In general: Quantitative high-throughput screening tests each substance at several concentrations.)

A short description of assay [2]: Human pregnane X receptor (PXR) small molecule agonists, qHTS cell viability counter screen (AID 1346977). Further: nearly all actives have a fitted effect of over 50% in size. Further: potency means the concentration at half of the fitted maximal effect. Summed up: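 Viability counter screen: CellTiter-Fluor signal in PXR-Luc HepG2 cells, 24hr compound exposure, 37C, 5% CO2.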
Assay [3] can be described thus: Caspase-3/7 induction in HepG2 cells by small molecules, qHTS assay (AID 1346978). Further: nearly all actives have a fitted effect of over 15% in size. Summed up: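 Wild-type HepG2 cells (2,000/well) were settled 5 h at 37 C, 5% CO2, then exposed to compounds in DMSO for 17 h. Caspase-3/7 activity was read by luminescence 30 min after adding Caspase-Glo 3/7 reagent at room temperature.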
Assay [4] can be described thus: Caspase-3/7 induction in CHO-K1 cells by small molecules, qHTS cell viability counter screen (AID 1346979). Further: nearly all actives have a fitted effect of over 35% in size. Further: potency means the concentration at half of the fitted maximal effect. Summed up: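 Viability readout by fluorescence (CellTiter-Fluor) on wild-type CHO-K1 cells exposed for 16hr at 37C and 5% CO2 to compounds delivered in DMSO; reagent incubated 1hr before reading.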
The nature of assay [5]: Caspase-3/7 induction in HepG2 cells by small molecules, qHTS cell viability counter screen (AID 1346981). Further: series mostly up to about 92 µM; nearly all actives have a fitted effect of over 30% in size. The gist of the method:
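Fluorescence read-out of live-cell protease activity (CellTiter-Fluor) after 1 hr with reagent. This was measured in the same wells as the caspase-3/7 luminescence, on HepG2 cells exposed to DMSO-dissolved compounds for 16 hr at 37 C.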

Assay [6] addresses Nuclear receptor subfamily 1 group I member 2 (Homo sapiens) (UniProt O75469). The assay is described as follows: Human pregnane X receptor (PXR) small molecule agonists, qHTS assay (AID 1346982). Further: nearly all actives have a fitted effect of over 35% in size. Further: potency means the concentration at half of the fitted maximal effect. The gist of the method:
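HepG2 PXR-Luc reporter line, 5% charcoal-stripped FBS; 5 hr pre-incubation, compound (DMSO) 24 hr at 37 C/5% CO2; ONE-Glo 30 min RT; luminescence read-out.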

Assay [7] concerns the target Cytochrome P450 2D6 (Homo sapiens) (UniProt P10635). The assay is described as follows: Cytochrome P450 Family 2 Subfamily D Member 6 (CYP2D6) small molecule antagonists: luciferase reporter qHTS assay (AID 1671196). Further: nearly all actives have a fitted effect of over 50% in size. Further: potency means the concentration at half of the fitted maximal effect. Summed up:
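Luminogenic proluciferin substrate, CYP2D6 enzyme; 10 min RT preincubation with compound, NADPH regeneration system added, 1 h RT. Stop/detection reagent, 20 min RT, luminescence read (RLU). Signal proportional to CYP activity.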

Assay [8] has as its target Cytochrome P450 2C19 (Homo sapiens) (UniProt P33261). In words: Cytochrome P450 Family 2 Subfamily C Member 19 (CYP2C19) small molecule antagonists: luciferase reporter qHTS assay (AID 1671197). Further: nearly all actives have a fitted effect of over 65% in size. Further: potency means the concentration at half of the fitted maximal effect. Summed up:
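Inhibition of CYP2C19 was scored from loss of luminescence in a P450-Glo proluciferin substrate assay, NADPH-started and run 1 h at 37C, with ketoconazole as positive control.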

For assay [9], the target named is Voltage-gated inwardly rectifying potassium channel KCNH2 (Homo sapiens) (UniProt Q12809). In words: Human Ether-a-go-go-Related Gene (hERG) channel small molecule antagonists: fluorescence cell-based qHTS assay (AID 1671200). Further: nearly all actives have a fitted effect of over 50% in size. Further: potency means the concentration at half of the fitted maximal effect. The gist of the method:
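Thallium served as the potassium surrogate; its influx into dye-loaded U2OS cells carrying the channel was measured by fluorescence over 2 min.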
For orientation: Block of hERG is tested as a sign of cardiac risk.

In assay [10] the target is Cytochrome P450 3A4 (Homo sapiens) (UniProt P08684). The assay is described as follows: Cytochrome P450 Family 3 Subfamily A Member 4 (CYP3A4) small molecule antagonists: luciferase reporter qHTS assay (AID 1671201). Further: nearly all actives have a fitted effect of over 50% in size. Further: potency means the concentration at half of the fitted maximal effect. The gist of the method: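 Relative luminescence units after 20 min with luciferin detection reagent served as read-out. Beforehand, CYP3A4 turned over a proluciferin substrate for 1 h at room temperature with NADPH regeneration, following 10 min compound preincubation.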
Sequence of Cytochrome P450 3A4 (Homo sapiens) (P08684 whole entry, looked up): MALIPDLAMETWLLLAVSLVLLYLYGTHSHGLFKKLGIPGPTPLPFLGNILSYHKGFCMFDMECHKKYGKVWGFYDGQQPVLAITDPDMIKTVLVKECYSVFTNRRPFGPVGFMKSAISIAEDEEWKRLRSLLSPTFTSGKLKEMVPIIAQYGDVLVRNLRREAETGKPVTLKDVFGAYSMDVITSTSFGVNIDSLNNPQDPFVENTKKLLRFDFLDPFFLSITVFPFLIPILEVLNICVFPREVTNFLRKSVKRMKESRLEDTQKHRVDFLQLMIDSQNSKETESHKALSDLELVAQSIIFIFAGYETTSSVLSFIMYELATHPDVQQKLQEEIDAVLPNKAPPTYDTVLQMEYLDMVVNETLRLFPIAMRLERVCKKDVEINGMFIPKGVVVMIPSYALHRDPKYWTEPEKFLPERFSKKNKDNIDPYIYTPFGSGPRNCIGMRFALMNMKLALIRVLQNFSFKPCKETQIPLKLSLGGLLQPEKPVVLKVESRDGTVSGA
On the technique in general: Reporter assays use an easily measured gene product as a stand-in for the process of interest.

A short description of assay [11]: Caspase-3/7 induction in CHO-K1 cells by small molecules, qHTS assay (AID 1346980). Further: nearly all actives have a fitted effect of over 15% in size. Summed up:
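Wild-type cells were seeded at 1,500 per well and settled 5 hr at 37 C, 5% CO2, then exposed to DMSO-dissolved compounds for 17 hr. Caspase-Glo 3/7 reagent was added, and luminescence was read after 30min at room temperature.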

The target of assay [12] is Cytochrome P450 2C9 (Homo sapiens) (UniProt P11712). In words: Cytochrome P450 Family 2 Subfamily C Member 9 (CYP2C9) small molecule antagonists: luciferase reporter qHTS assay (AID 1671198). Further: nearly all actives have a fitted effect of over 50% in size. Further: potency means the concentration at half of the fitted maximal effect. Summed up:
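CYP2C9 activity was measured with a P450-Glo proluciferin substrate. Enzyme–substrate mix was held with compound for 10 min at room temperature, then NADPH regeneration solution was added for 1 h at 37C. Luciferin product was read as luminescence.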

Assay [13] deals with Cytochrome P450 1A2 (Homo sapiens) (UniProt P05177). The assay is described as follows: Cytochrome P450 Family 1 Subfamily A Member 2 (CYP1A2) small molecule antagonists: luciferase reporter qHTS assay (AID 1671199). Further: nearly all actives have a fitted effect of over 50% in size. Further: potency means the concentration at half of the fitted maximal effect. Summed up:
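Luminescence readout (relative luminescence units) after luciferin detection reagent, 20 min RT. Preceded by 1 h room-temperature CYP1A2 reaction with NADPH regeneration solution following 10 min compound preincubation with enzyme and proluciferin substrate. Furafylline positive control.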

The target in assay [14] is Nuclear receptor subfamily 1 group I member 2 (Rattus norvegicus) (UniProt Q9R1A7). The assay is described as follows: Rat pregnane X receptor (rPXR) activation by small molecules, qHTS assay (AID 1346983). Further: nearly all actives have a fitted effect of over 20% in size. Further: potency means the concentration at half of the fitted maximal effect. The conditions noted are these: rPXR luciferase reporter cells, One-Glo luminescence, 24 h; max activation: stronger effect = higher value. The gist of the method:
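Cell-based rPXR luciferase reporter assay, 2,000 cells per well, rested 5hr at 37 C before compound addition in DMSO, then 24 hr at 37 C. One-Glo reagent was added and luminescence read after 30 min at room temperature.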

The target in assay [15] is Nuclear receptor subfamily 1 group I member 2 (Homo sapiens) (UniProt O75469). The assay is described as follows: CYP3A4 induction through human pregnane X receptor (PXR) by small molecules, qHTS assay (AID 1346984). Further: nearly all actives have a fitted effect of over 40% in size. Further: potency means the concentration at half of the fitted maximal effect. The gist of the method:
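HepG2-derived DPX-2 line carrying PXR plus a CYP3A4-promoter luciferase reporter; cells plated 5 hr, compound-exposed 24 hr at 37C. CYP3A4 activity probed with 3uM (final) Luciferin-IPA for 3hr, then luciferase read after One-Glo.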

Assay [16] has the same target. The assay is described as follows: Human pregnane X receptor (PXR) activation by small molecules, qHTS assay (AID 1346985). Further: nearly all actives have a fitted effect of over 40% in size. Further: potency means the concentration at half of the fitted maximal effect. The gist of the method:
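DPX-2 cells (HepG2 co-transfected with a PXR response element and a CYP3A4-promoter luciferase construct) were seeded at 2,000 per well, rested 5 hr at 37C, then exposed to DMSO-dissolved compounds for 24 hr. Activation was read as luciferase luminescence.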

Values without a mark were called inactive. Inconclusive results are not listed. Activity calls are given as the source filed them. Unless noted, the call rests on the fitted dose curve; in most records, active means well fitted curve in the direction sought with a large enough effect in the repeat runs; inconclusive means weak or mixed curves; inactive means no such curve, though single readings can be large; an effect the other way counts as inactive or inconclusive.
On the % scale 0 is the no-effect control and ±100 the full control effect.

Sequence of Cytochrome P450 2C9 (Homo sapiens) (P11712 whole entry, looked up): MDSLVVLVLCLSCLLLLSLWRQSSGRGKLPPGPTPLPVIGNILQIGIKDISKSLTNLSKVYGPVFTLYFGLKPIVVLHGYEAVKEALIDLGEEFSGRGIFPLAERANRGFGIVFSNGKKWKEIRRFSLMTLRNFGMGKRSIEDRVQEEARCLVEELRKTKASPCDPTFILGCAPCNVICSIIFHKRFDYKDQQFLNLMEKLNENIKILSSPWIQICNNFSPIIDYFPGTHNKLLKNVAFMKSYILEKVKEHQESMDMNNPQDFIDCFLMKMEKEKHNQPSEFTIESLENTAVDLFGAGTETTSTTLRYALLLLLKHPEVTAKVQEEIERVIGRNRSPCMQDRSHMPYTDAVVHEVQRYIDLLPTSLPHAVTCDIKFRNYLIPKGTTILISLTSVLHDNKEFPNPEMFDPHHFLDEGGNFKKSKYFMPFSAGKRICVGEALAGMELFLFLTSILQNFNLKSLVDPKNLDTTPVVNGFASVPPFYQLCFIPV
Sequence of Cytochrome P450 1A2 (Homo sapiens) (P05177 whole entry, looked up): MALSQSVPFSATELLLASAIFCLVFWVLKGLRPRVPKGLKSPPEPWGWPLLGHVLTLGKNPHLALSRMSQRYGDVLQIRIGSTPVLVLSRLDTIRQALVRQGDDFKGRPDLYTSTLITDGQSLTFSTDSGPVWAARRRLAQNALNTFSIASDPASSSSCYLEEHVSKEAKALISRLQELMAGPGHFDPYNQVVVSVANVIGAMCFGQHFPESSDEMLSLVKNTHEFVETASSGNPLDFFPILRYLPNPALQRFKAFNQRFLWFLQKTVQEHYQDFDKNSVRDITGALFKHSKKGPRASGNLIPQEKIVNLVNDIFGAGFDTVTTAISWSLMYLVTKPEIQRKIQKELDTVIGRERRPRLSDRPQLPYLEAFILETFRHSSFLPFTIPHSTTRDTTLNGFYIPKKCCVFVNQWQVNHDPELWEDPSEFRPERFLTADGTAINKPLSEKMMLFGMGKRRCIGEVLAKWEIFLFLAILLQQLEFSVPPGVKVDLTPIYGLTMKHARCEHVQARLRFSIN
Sequence of Nuclear receptor subfamily 1 group I member 2 (Rattus norvegicus) (Q9R1A7 whole entry, looked up): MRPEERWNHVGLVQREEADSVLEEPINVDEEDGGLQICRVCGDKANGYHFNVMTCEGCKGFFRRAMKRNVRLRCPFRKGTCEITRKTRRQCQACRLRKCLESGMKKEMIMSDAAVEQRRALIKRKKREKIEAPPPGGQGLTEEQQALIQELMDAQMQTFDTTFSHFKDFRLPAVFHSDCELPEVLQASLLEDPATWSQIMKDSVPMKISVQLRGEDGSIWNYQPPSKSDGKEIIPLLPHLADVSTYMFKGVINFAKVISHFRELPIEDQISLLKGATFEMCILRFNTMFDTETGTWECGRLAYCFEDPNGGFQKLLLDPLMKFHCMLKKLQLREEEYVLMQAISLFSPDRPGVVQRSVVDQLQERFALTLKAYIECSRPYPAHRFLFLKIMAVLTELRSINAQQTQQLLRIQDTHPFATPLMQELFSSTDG
Sequence of Cytochrome P450 2C19 (Homo sapiens) (P33261 whole entry, looked up): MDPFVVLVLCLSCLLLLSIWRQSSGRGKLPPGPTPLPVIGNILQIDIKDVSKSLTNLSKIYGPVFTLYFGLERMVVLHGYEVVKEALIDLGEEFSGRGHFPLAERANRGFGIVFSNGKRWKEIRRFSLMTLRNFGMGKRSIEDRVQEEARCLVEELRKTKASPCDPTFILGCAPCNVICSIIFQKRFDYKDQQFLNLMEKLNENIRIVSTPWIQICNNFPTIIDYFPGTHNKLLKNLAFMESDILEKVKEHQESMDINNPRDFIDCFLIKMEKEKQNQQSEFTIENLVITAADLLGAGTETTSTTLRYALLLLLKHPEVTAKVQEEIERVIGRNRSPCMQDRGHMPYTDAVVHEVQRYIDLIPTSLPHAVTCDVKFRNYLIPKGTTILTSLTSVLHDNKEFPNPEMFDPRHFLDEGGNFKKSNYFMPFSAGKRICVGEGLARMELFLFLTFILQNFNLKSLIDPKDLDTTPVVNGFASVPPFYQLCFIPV
Sequence of Cytochrome P450 2D6 (Homo sapiens) (P10635 whole entry, looked up): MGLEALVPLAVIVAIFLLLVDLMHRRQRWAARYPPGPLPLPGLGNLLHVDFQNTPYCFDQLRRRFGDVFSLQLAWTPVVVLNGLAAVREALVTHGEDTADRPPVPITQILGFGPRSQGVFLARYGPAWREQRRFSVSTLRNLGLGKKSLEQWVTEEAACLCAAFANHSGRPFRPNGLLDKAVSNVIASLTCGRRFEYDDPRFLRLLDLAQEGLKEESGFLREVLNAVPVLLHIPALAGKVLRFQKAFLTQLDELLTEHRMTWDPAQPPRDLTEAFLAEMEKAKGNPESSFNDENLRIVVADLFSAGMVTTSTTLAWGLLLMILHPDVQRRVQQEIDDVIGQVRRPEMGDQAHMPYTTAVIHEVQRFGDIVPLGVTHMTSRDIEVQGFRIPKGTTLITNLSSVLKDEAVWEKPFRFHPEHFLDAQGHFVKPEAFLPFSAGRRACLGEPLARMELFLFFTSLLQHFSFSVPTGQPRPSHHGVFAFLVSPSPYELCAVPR
Sequence of Voltage-gated inwardly rectifying potassium channel KCNH2 (Homo sapiens) (Q12809 whole entry, looked up): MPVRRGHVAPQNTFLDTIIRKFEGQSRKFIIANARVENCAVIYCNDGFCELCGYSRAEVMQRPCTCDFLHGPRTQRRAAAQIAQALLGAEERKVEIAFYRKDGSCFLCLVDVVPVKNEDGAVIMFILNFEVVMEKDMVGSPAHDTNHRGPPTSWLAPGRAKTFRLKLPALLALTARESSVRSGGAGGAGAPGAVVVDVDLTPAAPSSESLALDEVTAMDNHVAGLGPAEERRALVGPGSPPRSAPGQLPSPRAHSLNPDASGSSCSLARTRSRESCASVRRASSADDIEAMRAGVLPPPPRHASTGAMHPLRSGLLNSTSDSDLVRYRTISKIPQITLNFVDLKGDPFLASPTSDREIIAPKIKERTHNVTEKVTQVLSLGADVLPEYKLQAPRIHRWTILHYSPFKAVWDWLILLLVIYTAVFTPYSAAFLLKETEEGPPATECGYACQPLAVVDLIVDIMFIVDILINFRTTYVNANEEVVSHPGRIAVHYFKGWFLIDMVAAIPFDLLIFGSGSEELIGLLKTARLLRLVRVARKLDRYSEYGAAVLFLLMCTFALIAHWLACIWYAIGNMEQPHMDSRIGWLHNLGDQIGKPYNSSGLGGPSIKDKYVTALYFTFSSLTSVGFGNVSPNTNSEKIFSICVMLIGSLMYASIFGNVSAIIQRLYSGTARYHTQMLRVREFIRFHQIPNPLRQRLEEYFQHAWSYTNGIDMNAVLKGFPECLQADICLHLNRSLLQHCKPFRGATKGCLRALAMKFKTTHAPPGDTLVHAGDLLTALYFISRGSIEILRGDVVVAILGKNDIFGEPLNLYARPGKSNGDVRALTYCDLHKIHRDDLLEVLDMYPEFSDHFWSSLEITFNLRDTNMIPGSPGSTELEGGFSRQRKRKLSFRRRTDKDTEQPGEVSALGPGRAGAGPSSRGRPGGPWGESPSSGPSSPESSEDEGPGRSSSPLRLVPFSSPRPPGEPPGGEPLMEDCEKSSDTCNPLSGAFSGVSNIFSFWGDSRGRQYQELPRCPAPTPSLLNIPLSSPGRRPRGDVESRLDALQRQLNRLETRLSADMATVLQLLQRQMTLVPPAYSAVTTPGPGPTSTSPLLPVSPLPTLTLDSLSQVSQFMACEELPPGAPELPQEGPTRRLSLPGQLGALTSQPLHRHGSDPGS
Sequence of Nuclear receptor subfamily 1 group I member 2 (Homo sapiens) (O75469 whole entry, looked up): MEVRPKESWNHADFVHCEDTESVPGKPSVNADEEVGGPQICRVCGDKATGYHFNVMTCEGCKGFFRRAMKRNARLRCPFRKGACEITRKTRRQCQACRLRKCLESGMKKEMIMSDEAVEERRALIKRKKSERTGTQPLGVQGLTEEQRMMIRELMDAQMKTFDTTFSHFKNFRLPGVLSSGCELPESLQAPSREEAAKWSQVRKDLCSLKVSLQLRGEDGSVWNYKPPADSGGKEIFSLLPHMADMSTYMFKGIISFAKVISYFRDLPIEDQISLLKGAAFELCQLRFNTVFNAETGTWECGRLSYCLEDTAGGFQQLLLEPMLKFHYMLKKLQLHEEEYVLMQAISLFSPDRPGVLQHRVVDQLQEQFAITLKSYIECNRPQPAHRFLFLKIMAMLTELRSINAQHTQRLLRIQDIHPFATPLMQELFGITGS
Sequence of Thyrotropin-releasing hormone receptor (Homo sapiens) (P34981 whole entry, looked up): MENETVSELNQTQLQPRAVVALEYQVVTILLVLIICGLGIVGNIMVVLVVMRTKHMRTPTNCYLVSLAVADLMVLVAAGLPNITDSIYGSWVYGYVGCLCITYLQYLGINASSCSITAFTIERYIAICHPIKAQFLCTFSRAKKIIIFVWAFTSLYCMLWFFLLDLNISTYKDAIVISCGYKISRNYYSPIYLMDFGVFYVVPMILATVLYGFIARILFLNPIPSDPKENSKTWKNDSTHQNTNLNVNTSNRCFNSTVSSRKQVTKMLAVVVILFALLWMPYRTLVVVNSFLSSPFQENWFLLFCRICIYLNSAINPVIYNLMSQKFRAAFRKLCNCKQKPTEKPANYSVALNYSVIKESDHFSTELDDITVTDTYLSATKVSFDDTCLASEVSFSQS

Regarding `CO[Si](C)(OC)OC`, the Potency entry in assay [1], in assay [2], in [3], in assay [4], in assay [5] and in assay [6] was “inactive” throughout. For the same molecule, the Potency entry in assay [7], in assay [8] and in [9] was “inactive” throughout. The Potency in assay [10] is 4.91 µM (active).
With `O=C(O)c1cccc(O)c1`, the Potency result in assay [1], in assay [2], in assay [3], in assay [4], in assay [5] and in assay [9] was “inactive” each time. Moreover, in assay [11], the result was inactive. In [8], the Potency was 40.2 µM (active).
With `CC(C)c1nnc2ccc(-c3ocnc3-c3cc(F)ccc3F)cn12`, the Potency result in [1], in [2], in assay [3], in assay [4], in assay [9] and in assay [10] was “inactive” throughout. For the same molecule, in assay [11], the outcome was inactive. The Potency is 48.6 µM (active) in assay [6], 56.4 µM (active) in assay [8], 5.64 µM (active) in assay [12] and 35.6 µM (active) in assay [13].
In the case of `Cc1ccc(/C=N/n2c(-c3ccccc3)csc2=S)cc1`, the Potency result in assay [1], in assay [2], in [3], in assay [5], in [7] and in assay [9] was “inactive” each time. In addition, the call in assay [11] was inactive. The Potency in assay [6] is 23.7 µM (active); in [8], 8.71 µM (active); in assay [12] it was 6.92 µM (active).
Consider `CC1(C)O[C@@H]2C[C@H]3[C@@H]4CCC5=CC(=O)C=C[C@]5(C)[C@H]4[C@@H](O)C[C@]3(C)[C@]2(C(=O)CO)O1`, for which the Potency entry in assay [1], in [2], in [3], in [4], in assay [5] and in assay [13] was “inactive” throughout. For the same molecule, the Potency result in [9] was “inactive”. Moreover, the Potency is 8.91 µM (active) in assay [14], 1.58 µM (active) in assay [15], 38.9 µM (active) in assay [7] and 3.47 µM (active) in [10].
In the case of `CCc1nn(CCCN2CCN(c3cccc(Cl)c3)CC2)c(=O)n1CCOc1ccccc1`, the Potency result in assay [1], in assay [3], in assay [15], in assay [12] and in assay [13] was “inactive” throughout. The Potency in assay [2] is 23.7 µM (active); in assay [4] it was 29.8 µM (active); in assay [6], 3.76 µM (active); in [14], 12.6 µM (active); in assay [7], 4.9 µM (active); in [9], 1.51 µM (active). Further, in [11], the outcome was inactive.
With `CC[C@H](NC(=O)c1cc(F)ccc1NS(=O)(=O)c1cccc2cccnc12)c1ccccc1`, the Potency entry in assay [1], in assay [2], in assay [3], in [13] and in [9] was “inactive” each time. The Potency is 46 µM (active) in assay [4], 0.46 µM (active) in [6], 9.49 µM (active) in assay [12] and 1.5 µM (active) in [10]. In [11], the outcome was inactive.
`CCCCCCOC(=O)CCCCCCCC(=O)OCCCCCC`: the Potency entry in assay [1], in assay [2], in assay [3], in assay [4], in assay [5] and in assay [8] was “inactive” throughout. For the same molecule, the Potency entry in assay [9] and in assay [10] was “inactive” throughout. The result in assay [11] was inactive.
As for `Nc1nc(Cl)nc2c1ncn2[C@@H]1O[C@H](CO)[C@@H](O)[C@@H]1F`, the Potency entry in assay [1], in assay [2], in assay [3], in assay [5], in assay [7] and in assay [8] was “inactive” throughout. In addition, in [9], the Potency entry was “inactive”. Moreover, the result in assay [11] was inactive. For the same molecule, the Potency in [6] was 0.531 µM (active); in assay [16], 1 µM (active). In addition, the max activation in assay [14] was -7.37%.
Turning to `COc1cc2[nH]c(=O)[nH]c(=O)c2cc1OC`, the Potency entry in assay [1], in assay [3], in assay [4], in assay [5], in assay [6] and in [15] was “inactive” in each case. Also, the Potency entry in assay [16], in assay [7], in [8], in assay [12], in assay [9] and in [10] was “inactive” throughout. Further, in assay [11], the outcome was inactive. Moreover, the max activation in assay [14] is -3.43%.
